Data: PubChem BioAssay (Tox21)
“And” between values parts separate entries of the source, which are not always exact repeats. Equal values may be shown once. Results filed as inconclusive are left out. Where a call stands in place of a potency, no number is given. The source made the active and inactive calls. Unless noted, the call rests on the fitted dose curve; in most records, active means well fitted curve in the direction sought with a large enough effect in the repeat runs; inconclusive means weak or mixed curves; inactive means no such curve, though single readings can be large; an effect the other way counts as inactive or inconclusive.

How the values were obtained:
[1] = qHTS assay to identify small molecule antagonists of the estrogen receptor alpha (ER-alpha) signaling pathway using the BG1 cell line in the presence of 0.1 nM 17-beta-estradiol - cell viability counter screen (AID 1259241); further: nearly all actives have a fitted effect of over 40% in size; further: potency means the concentration at half of the fitted maximal effect
Summary of the method: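 The cell line endogenously expresses full-length ER-alpha and carries four EREs driving luciferase. Cells are cultured 5 days hormone-free, treated 22 hr with compounds and 0.1 nM estradiol, then viability is read by fluorescence.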

[2] = qHTS assay to identify small molecule antagonists of the androgen receptor (AR) signaling pathway using the MDA cell line in the presence of 0.5 nM R1881 - cell viability counter screen (AID 1259242); further: nearly all actives have a fitted effect of over 45% in size; further: potency means the concentration at half of the fitted maximal effect
Summary of the method: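 Cytotoxicity toward MDA-kb2 cells is measured by CellTiter-Fluor live-cell protease fluorescence after 16 hr compound exposure at 37C in the presence of 0.5 nM R1881 stimulator.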

[3] = target: Androgen receptor (Homo sapiens) (UniProt P10275); test: qHTS assay to identify small molecule antagonists of the androgen receptor (AR) signaling pathway using the MDA cell line in the presence of 0.5 nM R1881 (AID 1259243); further: nearly all actives have a fitted effect of over 50% in size; further: potency means the concentration at half of the fitted maximal effect
Summary of the method: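 Steps: seed MDA-kb2 cells, incubate 5 hr at 37C; pin-transfer compounds in DMSO; add R1881 to 0.5 nM final; incubate 16 hr; add ONE-Glo, wait 30 min at room temperature; read luminescence.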

[4] = target: Estrogen receptor (Homo sapiens) (UniProt P03372); test: qHTS assay to identify small molecule antagonists of the estrogen receptor alpha (ER-alpha) signaling pathway using the BG1 cell line in the presence of 0.1 nM 17-beta-estradiol (AID 1259244); further: nearly all actives have a fitted effect of over 50% in size; further: potency means the concentration at half of the fitted maximal effect
Summary of the method: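 After 5 days in hormone-depleted medium (charcoal-stripped serum, no phenol red), VM7Luc4E2 cells were seeded, incubated 24 h, then co-treated with compound and 0.1 nM (final) estradiol for 22 h before luminescence detection.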

[5] = qHTS assay to identify small molecule HDAC inhibitors (AID 1259364); further: nearly all actives have a fitted effect of over 45% in size; further: potency means the concentration at half of the fitted maximal effect
Summary of the method: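 Homogeneous cell-based luminescent assay of endogenous class I/II HDAC activity; HCT-116 cells, 2 h compound exposure, 30 min HDAC-Glo development at RT.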

[6] = qHTS assay to identify small molecule HDAC inhibitors - cell viability counter screen (AID 1259365); further: nearly all actives have a fitted effect of over 50% in size; further: potency means the concentration at half of the fitted maximal effect
Summary of the method: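 Viability readout: CellTiter-Glo luminescence. Wild-type HCT-116 cells, 2hr compound treatment following overnight attachment at 37 C.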

[7] = qHTS assay to identify small molecule agonists of the sonic hedgehog signaling (Shh) pathway - cell viability counter screen (AID 1259366); further: nearly all actives have a fitted effect of over 50% in size; further: potency means the concentration at half of the fitted maximal effect
Summary of the method: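 Viability measured fluorometrically (CellTiter-Fluor, 1hr, 37C) in 3T3 Gli1-Luc reporter cells after 23hr compound exposure within a 24hr incubation at 37C/5% CO2.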

[8] = qHTS assay to identify small molecule antagonists of the sonic hedgehog signaling (Shh) pathway - cell viability counter screen (AID 1259367); further: nearly all actives have a fitted effect of over 55% in size; further: potency means the concentration at half of the fitted maximal effect
Summary of the method: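 NIH/3T3-derived Gli1-Luc reporter cells, 2,000/well, plated 4 hr before compound addition, then stimulated with conditioned medium for 24 hr at 37C. Viability measured in the same wells by CellTiter-Fluor fluorescence, reagent added at 23 hr for 1 hr.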

[9] = qHTS assay to identify small molecule agonists of the sonic hedgehog signaling (Shh) pathway (AID 1259368; calls by dose curve; further: nearly all actives have a fitted effect of over 15% in size; further: potency means the concentration at half of the fitted maximal effect)
Summary of the method: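 Steps: seed 3T3 Gli1-Luc cells, incubate 4 hr at 37 C, pin-transfer compounds in DMSO alongside a positive control, incubate 24 hr, add luciferase detection reagent, wait 30 min at room temperature, read luminescence.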

[10] = qHTS assay to identify small molecule phospholipidosis (PLD) inducers (AID 1259344; active means well fitted curve in the direction sought with a large enough effect; an effect the other way counts as inactive or inconclusive)
Summary of the method: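 HepG2 cells, 900/well, treated with compound plus LipidTOX Red for 24 h at 37 C; amiodarone positive and DMSO negative controls. Fixed with paraformaldehyde/Hoechst, then high-content imaging scored LipidTOX pit count and integrated intensity per well and per cell.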

Sequence of Androgen receptor (Homo sapiens) (P10275 whole entry, looked up): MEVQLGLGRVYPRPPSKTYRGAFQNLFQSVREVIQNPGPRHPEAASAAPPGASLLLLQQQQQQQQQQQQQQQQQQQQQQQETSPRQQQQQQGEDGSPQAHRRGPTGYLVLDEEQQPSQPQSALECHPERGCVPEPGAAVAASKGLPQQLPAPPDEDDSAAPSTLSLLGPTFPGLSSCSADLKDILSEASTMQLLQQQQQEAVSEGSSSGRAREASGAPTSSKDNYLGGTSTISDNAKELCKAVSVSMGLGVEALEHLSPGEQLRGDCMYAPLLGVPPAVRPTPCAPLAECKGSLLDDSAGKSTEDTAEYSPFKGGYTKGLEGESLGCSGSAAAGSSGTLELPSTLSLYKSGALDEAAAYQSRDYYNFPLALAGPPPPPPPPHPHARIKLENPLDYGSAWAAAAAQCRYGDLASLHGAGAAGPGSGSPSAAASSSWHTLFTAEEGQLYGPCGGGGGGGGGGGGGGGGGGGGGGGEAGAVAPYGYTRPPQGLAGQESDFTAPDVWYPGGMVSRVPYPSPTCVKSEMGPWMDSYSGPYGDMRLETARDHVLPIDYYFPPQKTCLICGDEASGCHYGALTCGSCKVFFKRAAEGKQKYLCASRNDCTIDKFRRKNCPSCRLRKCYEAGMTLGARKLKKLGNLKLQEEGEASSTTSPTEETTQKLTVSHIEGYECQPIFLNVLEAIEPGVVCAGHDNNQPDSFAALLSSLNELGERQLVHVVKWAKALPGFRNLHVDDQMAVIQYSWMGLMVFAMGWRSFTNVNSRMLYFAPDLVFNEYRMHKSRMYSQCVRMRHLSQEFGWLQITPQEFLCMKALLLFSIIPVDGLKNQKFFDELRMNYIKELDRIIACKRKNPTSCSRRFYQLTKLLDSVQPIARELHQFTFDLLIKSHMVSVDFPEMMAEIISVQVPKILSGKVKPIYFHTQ
Sequence of Estrogen receptor (Homo sapiens) (P03372 whole entry, looked up): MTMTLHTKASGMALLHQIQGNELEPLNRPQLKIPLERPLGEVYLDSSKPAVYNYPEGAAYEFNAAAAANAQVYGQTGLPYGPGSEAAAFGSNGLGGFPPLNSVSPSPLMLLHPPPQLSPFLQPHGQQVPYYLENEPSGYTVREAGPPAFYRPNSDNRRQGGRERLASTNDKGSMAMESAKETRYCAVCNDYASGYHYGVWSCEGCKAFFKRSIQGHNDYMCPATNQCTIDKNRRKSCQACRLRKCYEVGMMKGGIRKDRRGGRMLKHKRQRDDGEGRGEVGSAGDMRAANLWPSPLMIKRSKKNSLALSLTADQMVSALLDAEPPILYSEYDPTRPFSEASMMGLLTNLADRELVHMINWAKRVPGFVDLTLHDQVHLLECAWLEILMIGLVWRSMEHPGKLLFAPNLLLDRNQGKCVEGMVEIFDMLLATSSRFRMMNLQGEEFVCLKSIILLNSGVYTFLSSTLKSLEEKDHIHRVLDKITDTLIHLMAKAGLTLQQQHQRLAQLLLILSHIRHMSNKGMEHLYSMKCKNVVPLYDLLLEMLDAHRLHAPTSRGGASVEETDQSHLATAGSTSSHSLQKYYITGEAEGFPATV

SMILES	Potency [1]	Potency [2]	Potency [3]	Potency [4]	Potency [5]	Potency [6]	Potency [7]	Potency [8]	Potency [9]	outcome [10]
N#CC(C#N)=NNc1cccc(Cl)c1	12.2 µM (active)	2.43 µM (active)	1.54 µM (active)	1.09 µM (active)	24.3 µM (active)	inactive	27300 nM (active)	27.3 µM (active)	inactive	–
CC(C)=CC1C(C(=O)OC(C#N)c2cccc(Oc3ccccc3)c2)C1(C)C (stereo not given)	inactive	inactive	inactive	–	inactive	inactive	inactive	inactive	inactive	–
CC(Cc1ccc2c(c1)OCO2)NO (stereo not given)	inactive	inactive	–	inactive	inactive	inactive	inactive	inactive	inactive	inactive
[Cl][Hg][c]1ccccc1	9.69 µM (active)	8.63 µM (active)	2.43 µM (active)	6.11 µM (active)	30.6 µM (active)	13.7 µM (active)	545 nM (active)	0.864 µM (active)	inactive	–
c1ccc2nc(N3CCNCC3)ccc2c1	inactive	inactive	–	inactive	inactive	inactive	–	inactive	inactive	inactive
O=C1C(Cl)=C(Cl)C(=O)C(Cl)=C1Cl	inactive	48.4 µM (active)	27.2 µM (active) and 24.3 µM (active)	inactive	inactive	inactive	24.2 µM (active) and 24.3 µM (active)	60.9 µM (active) and 24.3 µM (active)	inactive	–
S=C=NCCc1ccccc1	inactive	inactive	48.7 µM (active)	inactive	inactive	–	inactive	inactive	61.3 µM (active)	–
CCOP(=S)(OCC)Oc1cc(C)nc(N(CC)CC)n1	inactive	inactive	34.4 µM (active)	–	inactive	inactive	inactive	inactive	inactive	–
N#Cc1sc2c(=O)c3ccccc3c(=O)c=2sc1C#N	5.45 µM (active)	13.7 µM (active)	4.86 µM (active)	2.43 µM (active)	27.3 µM (active)	30.6 µM (active)	8630 nM (active)	9.69 µM (active)	inactive	–
BrCCCBr	inactive	inactive	inactive	–	inactive	inactive	inactive	inactive	inactive	–
O=C(O)CCCCCCNC1c2ccccc2CCc2ccccc21	inactive	inactive	–	inactive	inactive	inactive	inactive	inactive	inactive	inactive
CC(C)NCC(O)c1ccccc1Cl (stereo not given)	inactive	inactive	inactive	inactive	inactive	inactive	inactive	inactive	inactive	inactive
O=C(NC(=O)c1ccccc1Cl)Nc1ccc(OC(F)(F)F)cc1	inactive	inactive	inactive	–	–	inactive	inactive	inactive	inactive	–
C=CC(=O)[O][Sn]([CH2]CCC)([CH2]CCC)[CH2]CCC	27.3 µM (active)	1.09 µM (active)	0.545 µM (active)	–	inactive	19.3 µM (active)	243 nM (active)	1.09 µM (active)	inactive	–
CC(Cc1ccccc1)N(C)Cc1ccco1 (stereo not given)	inactive	inactive	inactive	inactive	inactive	inactive	inactive	inactive	inactive	–
CC#C[C@]1(O)CC[C@H]2[C@@H]3C[C@H](C)C4=CC(=O)CC[C@]4(C)[C@H]3CC[C@@]21C	inactive	inactive	inactive	inactive	inactive	inactive	inactive	inactive	inactive	–
COC(=O)/C=C(\C)OP(=O)(OC)OC	inactive	inactive	–	inactive	inactive	inactive	inactive	inactive	inactive	–
CCN(CC)CCc1c[nH]c2ccccc12	inactive	inactive	–	–	inactive	inactive	inactive	inactive	inactive	inactive
C[N+]1(C)[C@@H]2CC[C@H]1CC(OC(=O)C(CO)c1ccccc1)C2 (stereo not given in full)	inactive	inactive	–	–	inactive	inactive	inactive	inactive	inactive	inactive
CC(=O)[O][Sn]([c]1ccccc1)([c]1ccccc1)[c]1ccccc1	0.545 µM (active)	0.306 µM (active)	–	inactive	inactive	54.5 µM (active)	54.5 nM (active)	0.109 µM (active)	inactive	–
CCCCC(CC)COC(=O)c1ccccc1C(=O)OCC(CC)CCCC (stereo not given)	inactive	inactive	–	–	inactive	inactive	inactive	inactive	inactive	inactive
CCOC(=O)CCN(SN(C)C(=O)Oc1cccc2c1OC(C)(C)C2)C(C)C	inactive	inactive	–	inactive	inactive	inactive	inactive	inactive	inactive	–
